Shown are actives, neighbours in structure and some others; about 6.7% of the full set was active somewhere.
Pf Dd2 growth = blocks growth of Plasmodium falciparum Dd2 parasites. 2.3% of 94,000 active. activity change, % at 10 µM. P. falciparum Dd2 growth, SYBR Green, 72 h; hits give low values; in the data active = activity change below about -80%; inconclusive = no clear call, values can overlap the other calls
C diff HTS = C. difficile growth inhibition; Clostridium difficile clinical isolate growth, OD600, 24 h; hits give low values; growth activity, negative = inhibition, % at 16 µg/mL (by protocol); 0.25% of 86,000 active; AID 1259249;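 active = mean growth activity at or below -80% and every replicate also at or below -80%; inconclusive = mean at or below -80% but some replicate above -80%; inactive = mean growth activity above -80%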;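 also: 0% = DMSO wells and -100% = levofloxacin 16 µg/mL wells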
T cruzi growth = blocks T. cruzi growth in NIH3T3 culture; AID 624255; 5.9% of 77,000 active; inhibition, % at 8.34 µM; T. cruzi beta-gal in NIH3T3, GalScreen luminescence, 90 h;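 active = mean inhibition above about 93%, with at least 55% of replicates each passing it, limit read from the data, passing the limit was not always enough; inconclusive = only one of those two conditions holds; inactive = neither condition holds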
* hit, by the source's call; ? = inconclusive; . = no result given.

SMILES	Pf Dd2 growth	C diff HTS	T cruzi growth
Cc1cccc(-c2ccc([C@H]3[C@H](CO)N4CCCCN(C(=O)c5ccncc5)C[C@@H]34)cc2)c1	17	-3	68
C[C@H]1CN([C@@H](C)CO)C(=O)Cc2cc(NC(=O)Cc3ccccc3)ccc2O[C@H]1CN(C)Cc1ccc(-c2ccccc2)cc1	-9	9	57
COC(=O)CCCCCCC(=O)Nc1ccc(C2OC(CSc3nc4ccccc4s3)CC(c3ccccc3)O2)cc1 (stereo not drawn)	.	-7	.
COc1ccc(C#Cc2cnc3c(c2)C(=O)N([C@H](C)CO)C[C@H](C)[C@H](CN(C)S(=O)(=O)c2cccc(F)c2)O3)cc1OC	-87*	17	53
O=C(C[C@H]1CC[C@H]2[C@@H](COC[C@H](O)CN2C(=O)Nc2ccccc2)O1)NCCCN1CCOCC1	0	.	24
CO[C@H]1CN(C)C(=O)c2ccc(NC(=O)Nc3ccc(Cl)c(Cl)c3)cc2OC[C@H](C)NC[C@@H]1C	.	-99*	21
COc1ccc2c3c([nH]c2c1)[C@@H](CO)N(C(=O)c1ccc(F)cc1)CC31CN(C)C1	-10	-4	.
COCC#Cc1ccc2c(c1)O[C@@H](CN(C)C(=O)CN(C)C)[C@@H](C)CN([C@@H](C)CO)S2(=O)=O	9	-8	-26
COc1cccc(S(=O)(=O)N2CC[C@H]3[C@H](CO)Nc4ccc(C#Cc5cccnc5)cc4[C@H]32)c1	-36	2	.
CN1C(=O)c2cc(NC(=O)C3CCOCC3)ccc2OC[C@H]2O[C@H](CC(=O)NC3CCCC3)CC[C@H]21	17	-7	30
CCNC(=O)[C@@H]1[C@@H](CO)[C@@H]2Cn3c(ccc(-c4ccncc4)c3=O)[C@H]1N2Cc1ccccc1	25	-6	3
COc1ccccc1S(=O)(=O)N(C)C[C@@H]1Oc2ncc(-c3ccc(C)cc3)cc2C(=O)N([C@H](C)CO)C[C@@H]1C	-47	0	61
CCCN1C[C@H](C)[C@H](OC)CN(C)C(=O)c2ccc(NS(=O)(=O)c3ccccc3)cc2OC[C@@H]1C	6	.	-40
C[C@@H]1CN([C@H](C)CO)C(=O)c2cc(NC(=O)Nc3cccc4ccccc34)ccc2O[C@@H](C)CCCCO[C@@H]1CN(C)S(=O)(=O)c1ccccc1	-93*	2	.
C[C@@H]1CN([C@@H](C)CO)C(=O)Cc2cc(NC(=O)c3ccncc3)ccc2O[C@H]1CN(C)Cc1ccncc1	8	-4	10
C[C@H](O)C#Cc1cnc2c(c1)C(=O)N([C@@H](C)CO)C[C@@H](C)[C@@H](CN(C)C(=O)Cc1ccncc1)O2	-95*	-4	.
COc1ccc2c3c(n(C)c2c1)[C@@H](CO)N(CC1CCCC1)CC31CCN(C(=O)CN(C)C)CC1	-85*	5	.
COc1ccc(CN(C)C[C@H]2Oc3ccc(NC(=O)NC(C)C)cc3C(=O)N([C@H](C)CO)C[C@H]2C)cc1	7	0	-25
C[C@@H]1CCCCO[C@@H](CN(C)S(=O)(=O)c2ccc(Cl)cc2)[C@@H](C)CN([C@H](C)CO)C(=O)c2cc(N(C)C)ccc2O1	-77	0	73
Cc1cccc(-c2ccc([C@@H]3[C@@H](CO)N4CCCCN(S(=O)(=O)c5cccc(C)c5)C[C@@H]34)cc2)c1	-41	-9	89
COc1ccc2c3c(n(C)c2c1)[C@H](CO)N(Cc1ccncc1)CC31CCN(C(=O)Cc2ccncc2)CC1	-87*	14	.
CCCNC(=O)N1[C@@H](CO)[C@@H](c2ccccc2)C12CN(C(=O)c1cccnc1)C2	32	2	.
C[C@@H]1CN([C@@H](C)CO)C(=O)c2cccc(NC(=O)CCCCCC(=O)Nc3ccccc3N)c2O[C@@H]1CN(C)S(=O)(=O)c1cccs1	-92*	1	.
Cc1cccc(-c2ccc([C@@H]3[C@@H]4CN(C(=O)CN(C)C)C[C@H]3N4)cc2)c1	-85*	29	.
C[C@@H]1CN([C@H](C)CO)C(=O)c2cc(NC(=O)CCC(F)(F)F)ccc2O[C@@H](C)CCCCO[C@H]1CN(C)C(=O)Nc1cccc2ccccc12	-69	-1	62
SMILES	Pf Dd2 growth	C diff HTS	T cruzi growth
COc1ccccc1S(=O)(=O)N[C@H]1CC[C@@H](CCn2cc(C3CCCC3)nn2)O[C@@H]1CO	-93*	14	.
Cc1ccc(S(=O)(=O)N(C)C[C@@H]2OCCCC[C@H](C)Oc3ccc(NC(=O)Nc4ccccc4)cc3C(=O)N([C@@H](C)CO)C[C@H]2C)cc1	-92*	7	66
C[C@H](CO)N1C[C@H](C)[C@@H](CN(C)C(=O)Nc2cccc3ccccc23)Oc2ccc(NC(=O)Nc3ccc4c(c3)OCO4)cc2CC1=O	-82*	-1	-10
COc1ccc(S(=O)(=O)Nc2ccc3c(c2)C(=O)N([C@H](C)CO)C[C@H](C)[C@H](CN(C)S(C)(=O)=O)OCCCC[C@H](C)O3)cc1	20	9	45
COc1ccccc1CNC(=O)C[C@@H]1CC[C@H]2[C@@H](COC[C@H](O)CN2Cc2cccc(-c3ccncc3)c2)O1	.	2	92
COc1cccc(CN2CC3(CCN(CC4CC4)CC3)c3c([nH]c4cc(OC)ccc34)[C@H]2CO)c1	-92*	12	.
COc1ccc2c3c(n(C)c2c1)[C@H](CO)N(Cc1ccc(F)cc1)CC31CCN(CC2CC2)CC1	-84*	1	.
CO[C@@H]1CN(C)C(=O)c2ccc(NS(=O)(=O)c3cccc(F)c3)cc2OC[C@H](C)N(Cc2cc(F)ccc2F)C[C@@H]1C	-23	.	.
C[C@H]1CN([C@@H](C)CO)S(=O)(=O)c2ccc(C#Cc3ccccc3F)cc2O[C@H]1CN(C)C(=O)Cc1cccnc1	-83*	11	50
CC(C)(C)OC(=O)COc1cccc(C(=O)CCN2CCOCC2)c1	.	-15	.
C[C@@H]1CN([C@@H](C)CO)C(=O)c2cc(NC(=O)C3CC3)ccc2O[C@@H]1CN(C)S(C)(=O)=O	5	1	14
CO[C@H]1CN(C)C(=O)c2cc(NS(=O)(=O)CC(F)(F)F)ccc2OC[C@H](C)N(Cc2nccs2)C[C@H]1C	-2	.	29
COCCNC(=O)C[C@H]1C[C@@H]2c3cc(NC(=O)CN(C)C)ccc3O[C@@H]2[C@@H](CO)O1	20	-7	-5
C[C@@H]1CN([C@H](C)CO)C(=O)c2cc(-c3cccnc3)cnc2O[C@H]1CN(C)Cc1ccc(Oc2ccccc2)cc1	-64	0	89
CCCN1C[C@H](C)[C@@H](OC)CN(C)C(=O)c2cc(NC(=O)Nc3cccc(F)c3)ccc2OC[C@H]1C	-82*	6	-13
CN(C)C(=O)c1ccc(-c2ccc([C@@H]3[C@@H](CO)N4CCCCN(C(=O)C5CCCC5)C[C@@H]34)cc2)cc1	-9	-13	54
C[C@H]1CCCCO[C@@H](CN(C)S(=O)(=O)c2ccccc2)[C@@H](C)CN([C@@H](C)CO)C(=O)c2cc(NS(=O)(=O)c3ccccc3)ccc2O1	-54	.	52
